Shown are actives, neighbours in structure and some others; about 27% of the full set was active somewhere.
sEH inh = inhibitors of human soluble epoxide hydrolase; P34913; recombinant human sEH enzymatic activity assay; inhibition, % at 2 µM; 0.34% of 91,000 active; in the data active = inhibition above about 80%
sEH act = increases human soluble epoxide hydrolase activity. activation, % at 2 µM. 0.04% of 91,000 active. AID 717. purified human sEH enzymatic activity, activator screen; in the data active = activation above about 37%
CYP2C9 act = CYP2C9 (human) activation; activation factor at 5 µM; P11712; recombinant CYP2C9, luciferin-H conversion, luminescence; stronger effect = higher value; factor 1 = untreated enzyme, 0 = blocked; 1.4% of 96,000 active;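 active = activation factor of 2 or more for CYP2C9 at a 5 µM dose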;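 note: 0 = sulfaphenazole-blocked wells and 1 = vehicle-only wells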
CYP2C19 inhib = inhibitors of human CYP2C19 | P33261 | CYP2C19 Supersomes, luciferin-H EGE luminescence, 30 min | inhibition, % at 5 µM | 21% of 96,000 active | AID 778;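 active = CYP2C19 inhibition above a set limit at 5 µM in the primary screen, cut at about 50% in these data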;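 note: plate controls were negative control wells for no effect and 2.5 mM tranylcypromine positive control for full effect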
Target sequence (P33261 whole entry, looked up): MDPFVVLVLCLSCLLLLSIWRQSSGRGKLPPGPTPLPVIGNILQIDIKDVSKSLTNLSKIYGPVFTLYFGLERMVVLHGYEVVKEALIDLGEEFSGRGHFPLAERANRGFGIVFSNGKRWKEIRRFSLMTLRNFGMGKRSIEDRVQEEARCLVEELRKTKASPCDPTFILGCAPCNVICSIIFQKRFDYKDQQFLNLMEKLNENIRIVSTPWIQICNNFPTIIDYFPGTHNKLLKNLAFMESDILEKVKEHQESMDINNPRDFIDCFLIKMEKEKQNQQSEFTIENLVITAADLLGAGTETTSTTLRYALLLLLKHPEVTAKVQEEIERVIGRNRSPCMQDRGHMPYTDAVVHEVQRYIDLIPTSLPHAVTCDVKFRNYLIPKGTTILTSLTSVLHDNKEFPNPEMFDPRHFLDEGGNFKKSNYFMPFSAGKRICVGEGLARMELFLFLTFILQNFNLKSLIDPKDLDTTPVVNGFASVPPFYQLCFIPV
CYP2C9 inh = human CYP2C9 inhibition. AID 777. inhibition, % at 5 µM. 20% of 96,000 active. CYP2C9 Supersomes, luciferin-H conversion, luminescence;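 active = blocking of liver enzyme CYP2C9 beyond about 50% at 5 µM, limit read from the data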
CYP2C19 activ = cytochrome P450 2C19 (human) activation; P33261; recombinant CYP2C19, luciferin-H EGE luminescence; stronger effect = higher value; 0 = fully inhibited enzyme, 1 = untreated enzyme; activation factor at 5 µM; 96,000 tested, under 10 active; AID 1025;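 active = activation factor of at least 2 at 5 µM in the primary screen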;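 note: 0 = wells with 2.5 mM tranylcypromine and 1 = vehicle-only wells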
The depositor's hits bear a star.

CC(/C=N/N1CCN(c2ccccc2)CC1)=C\c1ccccc1 was read as sEH inh 8.1, sEH act -5.2, CYP2C9 act 1.1, CYP2C19 inhib 29.6, CYP2C9 inh -7.7 and CYP2C19 activ 0.7.
For Cc1cccc(-c2nnc(-c3cccc(NC(=O)Cc4cccs4)c3)o2)c1 the results were sEH inh -1.4, sEH act 3.8, CYP2C9 act 0.4, CYP2C19 inhib 71.6*, CYP2C9 inh 64.8* and CYP2C19 activ 0.3.
Screening Cc1cc2c3c(c1C)C1(C(=O)N3C(C)(C)CC2C)C(C#N)=C(N)Oc2cc(O)ccc21 (configuration not stated) returned sEH inh 4.0, sEH act -5.7, CYP2C9 act 1, CYP2C19 inhib -5.7, CYP2C9 inh 0.3 and CYP2C19 activ 1.1.
O=C(CCn1c(=S)[nH]c2cc3c(cc2c1=O)OCO3)N1CCN(C2CCCCC2)CC1 was read as sEH inh 9.2 and sEH act -8.0.
Screening Cc1ccc(Sc2nc(-c3ccccc3)nnc2C(F)(F)F)cc1 returned CYP2C9 act 0.8, CYP2C19 inhib -8.0, CYP2C9 inh 23.2 and CYP2C19 activ 1.1.
Screening Cc1n[nH]c(C)c1N1C(=O)c2cccc3c(N4CCCCCC4)ccc(c23)C1=O returned sEH inh 14.5, sEH act -13.9, CYP2C9 act 0, CYP2C19 inhib 83.0*, CYP2C9 inh 96.8* and CYP2C19 activ 0.2.
Screening Fc1ccc(Nc2ncnc3sc4c(c23)CCC4)cc1 returned sEH inh -4.9, sEH act 7.4, CYP2C9 act 0.4, CYP2C19 inhib 88.5*, CYP2C9 inh 61.0* and CYP2C19 activ 0.1.
For COCCCNC(=O)C1CCN(c2nc(C)cc(C)n2)CC1 the results were CYP2C9 act 1.5, CYP2C19 inhib -9.6, CYP2C9 inh -51.7 and CYP2C19 activ 1.1.
COc1ccc(-c2cnc3nc[nH]c(=O)c3n2)cc1 was read as sEH inh -1.0 and sEH act 3.3.
C#CCSc1nnc(-c2sc(-c3ccccc3)nc2C)n1C was read as sEH inh 1.2, sEH act 0.9, CYP2C9 act 0.6, CYP2C19 inhib 87.4*, CYP2C9 inh 40.6 and CYP2C19 activ 0.1.
COc1cccc(OC)c1C(=O)N1CCN(Cc2ccccc2C)CC1 was read as sEH inh -11.8, sEH act 10.3, CYP2C9 act 0.3, CYP2C19 inhib 79.0*, CYP2C9 inh 74.5* and CYP2C19 activ 0.2.
`CCSc1nc(N)nc(-c2cccs2)c1C#N` gave CYP2C9 act 0.3, CYP2C19 inhib 37.1, CYP2C9 inh 71.8* and CYP2C19 activ 0.6.
Cc1ccc(NC(=O)CN2C(=O)S/C(=C\c3ccc(-c4cccc(C(=O)O)c4C)o3)C2=O)cc1 was read as sEH inh 26.6, sEH act -25.9, CYP2C9 act 0.9, CYP2C19 inhib -1.9, CYP2C9 inh 10.3 and CYP2C19 activ 1.
Screening CCOC(=O)N1CCN(C(=O)c2ccc(N3CCCC3=O)cc2)CC1 returned CYP2C9 act 1, CYP2C19 inhib 0.0, CYP2C9 inh 1.7 and CYP2C19 activ 1.
`CC(=O)c1cccc(NC(=O)N2CCCC2C(=O)Nc2cc(C)ccc2C)c1` (configuration not stated) gave sEH inh 6.9, sEH act -7.9, CYP2C9 act 0.5, CYP2C19 inhib 1.1, CYP2C9 inh 45.3 and CYP2C19 activ 1.
Screening CS(=O)(=O)N(CC(=O)NCc1ccc2c(c1)OCO2)Cc1ccc(Cl)cc1 returned sEH inh 23.1, sEH act -19.2, CYP2C9 act 0.2, CYP2C19 inhib 78.8*, CYP2C9 inh 81.2* and CYP2C19 activ 0.2.
For Oc1cc2ccccc2cc1-c1n[nH]c(=S)o1 the results were sEH inh -0.2, sEH act 0.9, CYP2C9 act 0.3, CYP2C19 inhib -4.3, CYP2C9 inh 68.1* and CYP2C19 activ 1.
Screening COc1cc(/C=c2\sc3nc(-c4ccncc4)nn3c2=O)ccc1OC(C)=O returned sEH inh -12.6, sEH act 14.1, CYP2C9 act 0.2, CYP2C19 inhib 59.9*, CYP2C9 inh 76.2* and CYP2C19 activ 0.4.
`NCCCCCc1nnc(SCc2ccc(Cl)cc2Cl)o1` gave sEH inh -2.6, sEH act 2.5, CYP2C9 act 0.6, CYP2C19 inhib 61.4*, CYP2C9 inh 37.3 and CYP2C19 activ 0.4.
`COc1ccc(NC(=O)CSc2nc3ccccc3c(=O)n2CCNC(C)=O)c(OC)c1` gave sEH inh -4.5, sEH act 4.9, CYP2C9 act 0.5, CYP2C19 inhib 47.5, CYP2C9 inh 50.6* and CYP2C19 activ 0.5.
Cc1c(NC(=O)COc2ncnc3ccccc23)c(=O)n(-c2ccccc2)n1C was read as sEH inh -10.1, sEH act 9.7, CYP2C9 act 1, CYP2C19 inhib -4.1, CYP2C9 inh 2.0 and CYP2C19 activ 1.
Screening Cc1c(C(=O)N2CCN(c3ccccn3)CC2)oc2ccccc12 returned sEH inh 3.4, sEH act -1.9, CYP2C9 act 0.6, CYP2C19 inhib 85.3*, CYP2C9 inh 40.7 and CYP2C19 activ 0.1.
Nc1ccc(C(=O)c2ccc3c(c2)OCCO3)cc1N was read as sEH inh -6.3 and sEH act 9.3.
For CCn1c(=O)n(CC)c2cc(S(=O)(=O)N3CCc4ccccc43)ccc21 the results were sEH inh -0.5, sEH act -1.4, CYP2C9 act 0.1, CYP2C19 inhib 96.3*, CYP2C9 inh 94.6* and CYP2C19 activ 0.
COCCCNC(=O)CCn1c(=O)c2ccccc2n(CC(=O)Nc2ccc(C)cc2C)c1=O was read as sEH inh -0.6, sEH act 1.8, CYP2C9 act 0.3, CYP2C19 inhib 78.0*, CYP2C9 inh 66.8* and CYP2C19 activ 0.2.
`CCOc1ccccc1OCC(=O)Nc1nnc(C)s1` gave CYP2C9 act 0.9, CYP2C19 inhib -5.0, CYP2C9 inh 5.6 and CYP2C19 activ 1.1.
Screening CC1(C)CC(=O)c2sc(NC(=O)c3ccco3)nc2C1 returned CYP2C9 act 0.7, CYP2C19 inhib 10.9, CYP2C9 inh 28.6 and CYP2C19 activ 0.9.
`CCOc1ccc(N=c2scc(-c3ccccc3)n2CCO)cc1` gave sEH inh -2.7, sEH act -1.7, CYP2C9 act 0.5, CYP2C19 inhib 68.2*, CYP2C9 inh 48.3 and CYP2C19 activ 0.3.

Screening results from PubChem.
